# Source: PubChem BioAssay (National Center for Advancing Translational Sciences (NCATS))
# mIDH1 inhibitor = qHTS for Inhibitors of mutant isocitrate dehydrogenase 1 (IDH1): qHTS; IDH1-R132H enzyme, NADPH consumption, diaphorase/resazurin fluorescence; Potency, µM (highest dose often 76.6 µM), for inactives: at the highest dose activity change, negative = inhibition, hits mostly inhibitors; AID 602179, 2012; hit rate 0.093% among 390,000; note: % is set by controls: 0 for no effect and ±100 for the full control effect; nearly all actives have a fitted effect of over 65% in size
#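 IDH1-R132H (0.5 ug/mL) preincubated 30 min with compound, then NADPH (0.016 mM) and alpha-KG (2 mM) added; 80 min at RT, pH 7.5. Remaining NADPH coupled via diaphorase/resazurin to fluorescence (540/590 nm); concentration-response curves normalized to no-enzyme control.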
# AT treatment = qHTS Assay for Identifying a Potential Treatment of Ataxia-Telangiectasia; F2112 A-T fibroblasts, KAP-1 phosphorylation AlphaLISA; neocarzinostatin DNA damage 30 min before lysis; Potency, µM (doses to about 57.5 µM), for inactives: at the top dose activation, usual class: activators; hit rate 0.19% among 320,000; AID 485349, 2010; note: % of control where 0% means no effect; nearly all actives have a fitted effect of over 45% in size
#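 ATM-like activity read as KAP-1 phosphorylation via AlphaLISA donor/acceptor antibody pairs after lysis and 6 hr at 25C. Cells were ATM-null patient fibroblasts (F2112, hTERT), dosed 60 min, then exposed to the DSB inducer NCS for 30 min.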
# HTT ATP protect = qHTS Multiplex Assay to Identify Dual Action Probes in a Cell Model of Huntington: Cytoprotection (ATP); PC12 HTT-Q103 induced, cytoprotection, ATP luminescence, 40 h; Potency, µM (doses to about 56.4 µM), for inactives: cytoprotection (ATP increase), usual class: activators; hit rate 0.14% among 230,000; note: % of control where 0% means no effect; nearly all actives have a fitted effect of over 45% in size
#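 Compounds added alongside 100 nM tebufenozide, which induces toxic Q103 huntingtin exon 1-GFP in stable PC12 cells; surviving cells quantified by luminescent ATP measurement. Medium: phenol red-free DMEM, 5% equine and 5% calf serum.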
# HTT aggregate = qHTS Multiplex Assay to Identify Dual Action Probes in a Cell Model of Huntington: Aggregate Formation (GFP). PC12 HttQ103-GFP aggregates, Acumen cytometry, 40 h. Potency, µM (series often up to 46.1 µM), without a hit: at the top dose activity change, negative = inhibition, usual class: inhibitors. hit rate 1.1% among 220,000; note: % is set by controls: 0 for no effect and ±100 for the full control effect; nearly all actives have a fitted effect of over 60% in size
#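 PC12/HTTQ103-GFP, ecdysone-inducible; teb 100 nM; cpd qHTS titration; GFP aggregates read on laser cytometer, Ex 488/Em 500-530 nm.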
# NPSR antag = qHTS Assay for Antagonists of the Neuropeptide S Receptor: cAMP Signal Transduction; Q6W5P4; CHO-NPSR cells, cAMP TR-FRET, antagonist mode; Potency, µM (titrated, usually from 38.3 µM), without a hit: top-dose activity change, negative = inhibition, actives largely listed as inhibitors; hit rate 1% among 220,000; AID 1461, 2008; note: % is set by controls: 0 for no effect and ±100 for the full control effect; nearly all actives have a fitted effect of over 50% in size
# Target sequence (Q6W5P4 whole entry, looked up): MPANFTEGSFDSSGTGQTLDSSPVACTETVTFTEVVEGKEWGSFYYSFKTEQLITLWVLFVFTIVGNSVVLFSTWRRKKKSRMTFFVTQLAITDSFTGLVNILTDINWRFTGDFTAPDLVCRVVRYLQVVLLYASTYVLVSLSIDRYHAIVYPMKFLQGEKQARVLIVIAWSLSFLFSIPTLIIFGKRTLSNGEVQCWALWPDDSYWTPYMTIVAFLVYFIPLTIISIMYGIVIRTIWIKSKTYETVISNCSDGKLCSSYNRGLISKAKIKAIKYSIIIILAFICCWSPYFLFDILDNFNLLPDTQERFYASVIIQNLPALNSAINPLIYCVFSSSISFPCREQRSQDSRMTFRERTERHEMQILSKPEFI
# * hit, by the source's call; ? = inconclusive; nt = not tested or not shown; [ ] = dose if it differs, or a comment. This is a sample that favours compounds with a hit; in the whole collection about 1.1% have one here. Calls come from the whole dose curve; as a rule, active = well fitted curve in the direction sought with a large enough effect; inconclusive = small, poorly fitted or top-dose-only effect, or another doubt; inactive = no such curve, though single readings can be large; an effect the other way counts as inactive or inconclusive. Potency is the fitted concentration of half-maximal effect.
SMILES,mIDH1 inhibitor,AT treatment,HTT ATP protect,HTT aggregate,NPSR antag
N#Cc1cc2sc3nnc(-c4ccncc4)n3c2cc1C#N,2%,1%,13µM*,nt,-4%[46.1 µM]
Cc1ccc(C)c(NC(=O)c2cnn3ccccc23)c1,-2%,7%,-103%,13µM*,-13%[46.1 µM]
COc1ccc(-c2nnc3c4ccccc4c(C)nn23)cc1,12%,6%,-20%,25%,?
O=S(=O)(O)c1cc(O)c2c(O)c(N=Nc3cccc4ccccc34)c(S(=O)(=O)O)cc2c1,nt,nt,-2%[10 µM],nt,nt
O=[N+]([O-])c1ccc(CSc2ncnc3c2ncn3C2OC(CO)C(O)C2O)cc1 (configuration not stated),nt,nt,-45%,nt,nt
CC(C)N(C(=O)Nc1ccc2nsnc2c1)C(C)C,13%,32µM*,nt,nt,-8%
CCOP(=O)(c1ccccc1)c1nc(-c2ccccc2C)oc1N1CCCCC1 (configuration not stated),-12%,-4%,-18%,?,10µM*
O=c1c2c3nc4ccccc4nc3n(Cc3ccccc3)c2ncn1Cc1ccco1,4%,0%,-18%[0.074 µM],?,10µM*
COc1cccc(-c2nnc(NC(=O)c3ccc(S(=O)(=O)N4CC(C)OC(C)C4)cc3)o2)c1 (configuration not stated),-8%,nt,-33%[10 µM],4µM*,-15%[46.1 µM]
Cc1nn(-c2ccccc2)c(C)c1C(=O)OC(C)C(=O)NC1CCCCC1C (configuration not stated),5%,8%,nt,nt,nt
O=C(Nc1cccc(C(F)(F)F)c1)c1cnn(-c2cccc(F)c2)c1C1CCNCC1,6%,nt,nt,nt,nt
CCN(CC)C(=O)CSc1nc2c(sc(=S)n2-c2ccccc2)c(=O)n1Cc1ccco1,0%,nt,-32%,2%[9.22 µM],10µM*
Cc1c(OC(C)C(=O)O)ccc2c(-c3ccccc3)cc(=O)oc12 (configuration not stated),-3%,6%,nt,nt,nt
CCn1nc(NC(C)=O)c2cc3cccc(C)c3nc21,9%,5%,nt,nt,nt
CCCn1c(SCC(=O)c2cc(C)n(-c3ccc4c(c3)OCO4)c2C)n[nH]c1=O,18%,0%,3.5µM*,-29%,-13%[46.1 µM]
CCOC(=O)c1c(CSC(=N)N)n(-c2ccc(Br)cc2)c2cc(Br)c(OC(C)=O)cc12,0%,-8%,nt,-21%,10µM*
Cn1c(=S)[nH]c2c(c1=O)C(C)(C)Cc1ccccc1-2,-16%,-7%,-4%,9%,6.3µM*
O=C(NCc1cccnc1)/C(=C/c1ccc(-c2cccc(Cl)c2)o1)S(=O)(=O)c1ccccc1,1%,15%,-87%,?,5µM*
CC(C)(C)C(=O)Nc1sc(-c2ccccc2)cc1C(=O)O,-3%,-5%,30%[10 µM],-3%[9.22 µM],13µM*
COc1ccc(NC(=O)/C(Cl)=C(/Cl)S(=O)Cc2ccccc2)cn1 (configuration not stated),1%,-10%,-91%,5µM*,1.3µM*
CCN1/C(=C/c2ccc3cc(C)ccc3[n+]2C)Sc2ccc3sccc3c21,-6%,2%,-51%[10 µM],-37%[9.22 µM],?
Cn1cc(C=C2C(=O)CC(C)(C)CC2=O)c2ccccc21,20%,5%,nt,0.025µM*,13%
CCCn1c(SCC(=O)c2ccc(CC)cc2)n[nH]c1=O,3%,-6%,?,0.89µM*,-3%[46.1 µM]
Cc1cccc(C(=O)Nc2sc(-c3ccccc3)cc2C(=O)O)c1,17%,-4%,-12%[10 µM],-3%[9.22 µM],13µM*
O=C(O)c1ccc(N2C(=O)c3[nH]nc(-c4ccccc4)c3C2c2ccccc2)cc1 (configuration not stated),-9%,-2%,-28%,1%,9%
